In the supplement of paper PMC6555819:

How the values were obtained:
Assay in all cases: PBM binding z-score (relative to random genomic background probes); higher = stronger binding; sequences stand for … in GC…GCGATTGACAGCGTAGAATGAAGG
[1] = system: RARb homodimer (NR concentration 270 nM)
Outline: (§1)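 Binding z-scores take random background probes as their reference. They come from custom Agilent 4×180K protein-binding microarrays incubated 1 h with ligand-free nuclear receptor dimers, with antibodies against each partner (one per run) detecting binding. Scanned fluorescence was regression-normalized.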

[2] = system: RARg:RXRa (NR concentration 270 nM, RXRa partner concentration 90 nM)
Outline: as §1

[3] = system: RARg homodimer (NR concentration 270 nM)
Outline: as §1

[4] = system: RXRa DBDmut IVT, anti-RXR (DBD mutation: RXRa K156A/R161A, NR concentration 90 nM)
Outline: as §1

[5] = system: RXRa homodimer (NR concentration 180 nM)
Outline: as §1

[6] = system: THRa:RXRa (NR concentration 90 nM, RXRa partner concentration 90 nM)
Outline: as §1

[7] = system: THRa homodimer (NR concentration 90 nM)
Outline: as §1

[8] = system: VDR homodimer (NR concentration 270 nM)
Outline: as §1

Row | Sequence | PBM binding z-score [1] | PBM binding z-score [2] | PBM binding z-score [3] | PBM binding z-score [4] | PBM binding z-score [5] | PBM binding z-score [6] | PBM binding z-score [7] | PBM binding z-score [8]
1 | TCTTGTAGATCAGCAGGTTATGAAAGCTGGCCAA | -0.0555 | -0.168 | -0.428 | 0.64 | 0.311 | 0.276 | -0.466 | -0.405
2 | TCTGTTAGGTCAGTTGGTCAGCTAACGAGCTGCC | 3.01 | 3.01 | 4.2 | 1.33 | 1.19 | 2.68 | 1.69 | 0.469
3 | GCTCGCAGGACAAGGTCAGAGCTTTGTCCGTAGA | 2.58 | 2.71 | 2.74 | 0.16 | 2.1 | 2.5 | 1.09 | -0.354
4 | CAAACTAGGTCAAGAGGTCATAGTCCGCTTCCCG | 5.49 | 7.6 | 7.08 | 2.78 | 7.48 | 4.35 | 2.59 | 3.82
5 | CTGACTGGGGCAAAGGTTACCATACTCAGTACGA | 2.6 | 3.83 | 2.21 | 0.587 | 4.06 | 2.08 | 0.233 | 0.376
6 | ATCTCTAGGTAAGACTCATTTCAGTGAAGAACGC | 0.362 | -0.0496 | 0.0938 | 0.594 | -0.0279 | 0.358 | 0.931 | 0.563
7 | TCTTGTCGATCAAAGGTTAAGAAAGCCGAAGCCT | 1.49 | 2.01 | 0.765 | 0.676 | 2.43 | 1.33 | -0.0604 | 0.0763
8 | GCGACTGGGGCAAAGCATGTTACCATAAGGTTGG | 0.192 | 0.235 | 0.278 | 0.0488 | 0.0784 | 0.269 | -0.43 | -0.625
9 | CAGTCTAGGTCAGGGCCAGTATAGGAGGAACGTT | 2.84 | 3.02 | 3.96 | 0.701 | 1.55 | 2.42 | 1.52 | 0.322
10 | AGTTAAAGTTCACTAGGTAACGTAAGATTCAGCT | 3.53 | 4.38 | 4.95 | 3.86 | 3.07 | 1.92 | 0.252 | 3.22
11 | CAAACTAGGTCACACAGGTCAAAGTCCGTGCGTA | 5.02 | 6.04 | 5.85 | 2.27 | 5.62 | 4.13 | 2.13 | 4.16
12 | CCTACTGGGCCAAGGTCATGGATCAGTCAAAGCA | 3.54 | 4.16 | 3.48 | -0.0426 | 3.95 | 3.71 | 2.5 | 1.68
13 | TCTATTAGTTGGAGGGCAACCGACGAGTCCGTTT | 1.31 | 0.442 | 0.781 | 1.47 | 0.834 | 0.528 | 0.592 | 1.86
14 | ACTCGGAGGACAAAGGCCAGAGCTACGCCAGTGA | 0.873 | 0.907 | 1.26 | 0.472 | -0.212 | 0.389 | -0.475 | -0.537
15 | ATCGAAAAGTCGACGAGGTGAGTATACACCGTTT | 0.0886 | 0.532 | 0.571 | -0.248 | 0.751 | 1.74 | 0.716 | -0.201
16 | CCTTACGGGTCACTGACACGTTATAGCATTTGGA | 2.9 | 4.76 | 4.47 | 2.05 | 4.94 | 2.5 | 0.436 | 0.844
17 | TGTATGAGGTTATAAGATCAGGGAACGTTGCAAA | 0.472 | 1.82 | 1.46 | 1.02 | 1.85 | 2.08 | 0.546 | 0.837
18 | GAACCAAGGTGAATAGGTCGTTGATGAGTAGGCG | 1.78 | 2.53 | 1.25 | -0.268 | 2 | 1.77 | 0.124 | -0.00141
19 | CCTATTAGCTGACCATAAGGGCAACCGAAGCTCG | 1.61 | 0.474 | 0.729 | 0.637 | 0.376 | 1.38 | 1.18 | 0.435
20 | CCATACGGGTCAAGGTTATAGCACGGGTGGTACG | 3.43 | 4.7 | 4.33 | 0.452 | 4.65 | 2.85 | 0.691 | 1.15
21 | CCGACTGGGGCTAGGTTACCATAACGCACAGCCA | 0.542 | 0.00576 | 0.24 | -0.639 | 0.166 | 0.173 | -0.0667 | -0.608
22 | CGTGCAAGGTCATAGGAGGTCAGTGAAGACAGAT | 5.38 | 7.04 | 7.51 | 4.08 | 7.22 | 5.44 | 2.87 | 4.63
23 | TAGCCTATGTCATGGGCCAGTATACCACGCGAAC | 0.149 | 0.192 | 0.474 | -0.981 | 0.178 | -0.349 | -0.74 | -0.627
24 | AGAATGAGGTTATACGTAGATCAGGGAAGAAAGT | 1.19 | 1.88 | 1.24 | 1.35 | 2.23 | 2.23 | 0.863 | 0.864
25 | CGAGCTAGGTCATCCAGGACAGTGAATACATTGA | 3.01 | 3.93 | 4.72 | 1.97 | 2.89 | 3.48 | 1.79 | 1.91
26 | CCTCGGAGGACAACAGGAGGTCAGATCTGCCAGA | 3.64 | 3.34 | 3.12 | 0.415 | 1.59 | 2.81 | 1.03 | 1.28
27 | AGAAGGAGGTTACCAAAGATCAGGGAAACGCTTG | 1.11 | 1.66 | 1.54 | -0.25 | 2.27 | 1.73 | 0.244 | 0.128
28 | CCTGCTAGGTTATGGTCAGCTAATCTACAGTATG | 0.748 | 0.34 | 0.636 | 0.299 | 0.0468 | 0.383 | -0.417 | -0.337
